Source: PubChem
D1 potentiator = potentiators of human D1 dopamine receptor | HEK293 TREx D1 cells, calcium flux, dopamine EC20 potentiation | potentiation, % at 10 µM | 0.036% of 360,000 active | P21728 | AID 504651; in the data active = potentiation above about 30%; also: 0% is about no effect
Target sequence (P21728 whole entry, looked up): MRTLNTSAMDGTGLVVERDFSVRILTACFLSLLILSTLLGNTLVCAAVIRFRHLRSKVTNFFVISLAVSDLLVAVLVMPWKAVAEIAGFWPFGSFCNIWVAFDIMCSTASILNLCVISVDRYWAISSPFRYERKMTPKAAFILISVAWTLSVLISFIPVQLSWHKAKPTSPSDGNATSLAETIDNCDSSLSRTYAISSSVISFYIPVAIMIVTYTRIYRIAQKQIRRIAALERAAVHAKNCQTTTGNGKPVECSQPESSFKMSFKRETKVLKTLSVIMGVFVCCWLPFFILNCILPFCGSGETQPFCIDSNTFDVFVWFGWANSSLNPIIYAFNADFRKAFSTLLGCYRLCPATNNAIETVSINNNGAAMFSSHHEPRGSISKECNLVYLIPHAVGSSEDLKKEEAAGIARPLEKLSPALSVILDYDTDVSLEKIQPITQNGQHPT
DRD3 antagonist = D3 dopamine receptor (human) antagonism; P35462; D3R cells, DiscoveRx beta-arrestin luminescence, antagonist mode; active compounds read low; max response, negative = inhibition, %; 2.5% of 360,000 active; in the data active = max response below about -50%; inconclusive = no clear call, values can overlap the other calls; also: % is scaled to controls: 0 for no effect and ±100 for the full control effect
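Cells expressing the human receptor were seeded at 1500 cells/well, incubated overnight at 37 degrees C in 5% CO2, then exposed to library compounds with dopamine controls for 90 minutes at 37 degrees C before luminescent detection.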
D1 ag = activates the human D1 dopamine receptor; P21728; HEK293 T-REx D1 cells, calcium flux, agonist mode; activation, % at 2 µM; 1% of 360,000 active; AID 504660; in the data active = activation above about 30%; also: 0% is about no effect
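Tetracycline-induced HEK293 TREx D1 cells, force-coupled to calcium signalling, were dye-loaded with a no-wash calcium kit. Compound was pin-added after a 10 s baseline. Fluorescence was read kinetically at 1 cycle/s for 180 s, with calcium rises flagged as agonism.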
DRD3 agonist = activates the human D3 dopamine receptor. P35462. D3R DiscoveRx beta-arrestin cells, luminescence, 90 min. max activation, %. 0.58% of 410,000 active; in the data active = max activation above about 30%; also: 0% is about no effect
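Agonist mode: compounds and dopamine controls were applied to plated cells for 90 min at 37 degrees C after an overnight attachment at 1500 cells/well. Luminescent read-out followed 30 - 60 minutes at room temperature with DiscoveRx detection reagent.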
D1 antag = blocks dopamine activation of the human D1 receptor. activity change, negative = inhibition, % at 10 µM. AID 504652. HEK293 TREx D1 cells, calcium flux, dopamine EC80; active compounds read low. 3.2% of 360,000 active. P21728; in the data active = activity change below about -30%; also: % is scaled to controls: 0 for no effect and ±100 for the full control effect
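HEK293 T-REx cells expressing inducible, force-coupled D1 receptor; no-wash Ca dye, 30–90 min RT. Cmpd → 180 s read at 1 Hz → EC80 DA → 180 s read.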
ERG Ets-DNA blk = inhibitors of human ERG Ets domain-DNA interaction; fluorescence polarization, His-ERG Ets domain / labelled DNA; Potency, µM (highest dose often 76.9 µM), for the others: at the highest dose FP activity, negative = inhibition, hits mostly inhibitors; 0.028% of 370,000 active; AID 624246; active = well fitted inhibition curve with a large enough effect in the polarisation, with a control signal flat; inconclusive = small, poorly fitted or top-dose-only effect, or effect the other way, or a change in a side signal; inactive = no such curve, though single readings can be large or run the other way; the % refers to the polarisation;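 also: polarization taken with two DNA probes labelled with fluorescein and Texas red; potency is read from the fitted curve at half-maximal effect; % of control where 0% means no effect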
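His-tagged ERG Ets domain (1 uM in the protein solution; 300mM KCl, 50mM Tris-HCl, 1mM EDTA, 1mM DTT, pH 7.5) received compound, then a probe mix of 5 nM fluorescein-DNA and 100nM Texas-615-DNA. Fluorescence polarization was read for both dyes.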
Numbers without * were called inactive; ? = inconclusive; . = no result shown. Most compounds without a hit are left out; they make up all but 6.1% or so of the library.

SMILES	D1 potentiator	DRD3 antagonist	D1 ag	DRD3 agonist	D1 antag	ERG Ets-DNA blk
Cc1cccc(N(CC(=O)Nc2ccc(CC#N)cc2)S(C)(=O)=O)c1	-1	5	2	-3	-9	-2%
Cc1cc(C)cc(N2C(=O)CC(n3nc(C)cc3C)C2=O)c1 (stereo not drawn)	-8	-2	3	1	-43*	-1%
COc1ccc(C(=O)NCCN2CCCC2)cc1	-2	-54*	5	-11	-15	9%
O=C1CC[C@@H](C(=O)N[C@H]2C[C@@H]2c2ccccc2)N1	.	.	.	-5	.	.
COc1cccc(C(c2nnnn2C2CCCCC2)N2CCN(C/C=C/c3ccccc3)CC2)c1OC (stereo not drawn)	.	-118*	.	-17	.	.
COc1ccc(Nc2nc(Cl)nc(Nc3ccc(OC)cc3OC)n2)c(OC)c1	-1	5	1	16	-8	-8%
NC(N)=NCCCC(NC(=O)c1ccccc1)C(=O)Nc1ccc([N+](=O)[O-])cc1 (stereo not drawn)	-6	-94*	-2	-44	-9	-9%
CCOC(=O)CNC(=O)N1CCCC(CNS(=O)(=O)c2cccs2)C1 (stereo not drawn)	-1	-5	1	0	10	-7%
Cn1c(=O)c2c(SCC(=O)NCc3ccc(F)cc3)nc(-c3ccccc3Cl)nc2n(C)c1=O	0	.	1	-9	-8	-3%
CCCNC(=O)N1CCN(S(C)(=O)=O)CC1	5	2	3	12	4	-2%
CC1(C(=O)NS(=O)(=O)c2cccc(C#N)c2)CCN1C(=O)C1(c2ccccc2)CC1 (stereo not drawn)	.	-8	.	-6	.	.
COc1cccc(OCc2cc(C(=O)N3CCN(c4ccccc4O)CC3)no2)c1	-2	6	4	7	-2	7%
Cc1cccc(NS(=O)(=O)c2cccc(C(=O)NCC(c3ccco3)N3CCCCC3)c2)c1 (stereo not drawn)	-2	-64*	3	-11	-11	-1%
CCOC(=O)c1cnn(CCOC(=O)C2CC2)c1NC(=O)C1CC1	0	-99*	3	8	-17	-1%
CC(=O)SC(C[N+](=O)[O-])c1cn(C(C)=O)c2ccccc12 (stereo not drawn)	-1	61	3	3	15	4%
Cc1cccc(N2CCN(C(c3ccncc3)c3nnnn3C(C)(C)C)CC2)c1C (stereo not drawn)	-8	0	0	-1	-40*	-1%
N#CC1=C(N)OC2=C(CC/C2=C\c2ccccc2Cl)C1c1ccccc1Cl (stereo not drawn)	-6	0	35*	-1	1	7%
COc1cc(C(=O)NCCSc2c(C)[nH]c3ccccc23)cc(OC)c1OC	1	.	2	5	-4	-9%
COc1ccccc1N(C(C)=O)C1=C(Cl)C(=O)c2ccccc2C1=O	.	-137*	.	-14	.	.
CCOc1ccc(CN2CCN(c3ncnc4sc5c(c34)CC(C)CC5)CC2)cc1 (stereo not drawn)	-1	.	-2	-29	-33*	0%
O=C(Cn1nc(-c2ccccc2)c2ccccc2c1=O)Nc1cccc(O)c1	-3	4	1	4	-13	-5%
Cc1ccc(S(=O)(=O)N/N=C/c2cccc(OC3CSC3)c2)cc1	-5	?	0	-6	4	0%
CC(C)(C)C(=O)NC(=S)NNC(=O)c1ccc(-c2ccccc2)cc1	30	?	262*	-29	.	-3%
Cc1ccc([N+](=O)[O-])c(OCCN2CCC(Cc3ccccc3)CC2)c1	-13	-83*	27	-33	-55*	0%
CC1CCN(CCNC(=O)CCS(=O)(=O)c2ccc(Br)cc2)CC1	-6	-10	1	-14	-43*	-5%
SMILES	D1 potentiator	DRD3 antagonist	D1 ag	DRD3 agonist	D1 antag	ERG Ets-DNA blk
CN(C)CCCN(C(=O)c1ccc2c(c1)OCCO2)c1nc2cc3c(cc2s1)OCO3	-5	-24	6	-11	1	3%
O=C(Nc1cccc(S(=O)(=O)NC2=NCCC2)c1)c1cc(-c2ccccn2)nc2ccccc12	0	-19	2	-9	-6	1%
CS(=O)(=O)N(CC(=O)N1CCN(Cc2ccccc2)CC1)c1ccccc1Br	-3	-58*	3	-20	-13	11%
COc1ccccc1C(C)Nc1ccc(S(=O)(=O)N2CCN(C)CC2)cc1[N+](=O)[O-] (stereo not drawn)	-8	-4	0	1	-65*	-1%
Cc1sc2ncnc(OCC(=O)NC(C)C(C)C)c2c1C (stereo not drawn)	1	2	5	-1	-5	3%
CCOc1ccc(S(=O)(=O)Nc2cccc(N(C)S(C)(=O)=O)c2)cc1	-6	48	23	5	-39*	-3%
Cc1cccc(CSc2nc(=O)c3c(n2C)NC(=O)CC3c2cccc(O)c2)c1 (stereo not drawn)	1	.	1	3	-8	-1%
COC(=O)c1ccc(-c2noc(CN(C)CCC3CCCCO3)n2)cc1 (stereo not drawn)	-7	7	4	10	-61*	0%
COc1cc(OC)nc(Oc2ccccc2C=O)n1	.	7	.	-2	.	0%
CCOC(=O)C1CCN(Cc2nc3ccc(Cl)cc3n2CCO)CC1	-8	-66*	1	0	0	-11%
O=C(/C=C/c1cccc(F)c1)NC1CCN(Cc2ccccc2)CC1	.	?	10	-9	-45*	-5%
Cc1oc(-c2cccc(Cl)c2)nc1CN1CCCC(C(=O)N2CCN(c3ccc(F)cc3)CC2)C1 (stereo not drawn)	-1	.	35*	-14	-64*	7%
Cc1cc(Cl)ccc1C(O)c1ncc(-c2ccccc2Cl)[nH]1 (stereo not drawn)	.	18	.	9	.	.
O=C1c2ccccc2C(=O)N1CCCCN(C(=O)c1ccc([N+](=O)[O-])cc1)c1ccc(Cl)cc1	1	2	2	0	7	-2%
Cc1csc(NC(=O)Cc2ccccc2[N+](=O)[O-])n1	1	-23	1	2	4	-2%
CCc1nc(SCC(=O)Nc2ccnc3ccccc23)n[nH]1	-3	5	12	4	-46*	.
CC(C)(C)C(=O)Cn1ncc(Cl)c(Cl)c1=O	-1	-11	11	1	5	3%
COc1cc(C(=O)Nc2cc(S(=O)(=O)N3CCOCC3)ccc2N2CCN(C)CC2)cc(OC)c1OC	.	-4	.	-12	.	8%
CC(=O)c1ccc(OCC(O)CN2CCc3ccccc3C2)cc1 (stereo not drawn)	11	-84*	4	-17	1	1%
